{"source": "PubChem BioAssay (EPA / NIEHS)", "key": {"PGR (gene 5241) [1]": {"molecular_target": "PGR (gene 5241) (UniProt P06401)", "sequence (P06401 whole entry, looked up)": "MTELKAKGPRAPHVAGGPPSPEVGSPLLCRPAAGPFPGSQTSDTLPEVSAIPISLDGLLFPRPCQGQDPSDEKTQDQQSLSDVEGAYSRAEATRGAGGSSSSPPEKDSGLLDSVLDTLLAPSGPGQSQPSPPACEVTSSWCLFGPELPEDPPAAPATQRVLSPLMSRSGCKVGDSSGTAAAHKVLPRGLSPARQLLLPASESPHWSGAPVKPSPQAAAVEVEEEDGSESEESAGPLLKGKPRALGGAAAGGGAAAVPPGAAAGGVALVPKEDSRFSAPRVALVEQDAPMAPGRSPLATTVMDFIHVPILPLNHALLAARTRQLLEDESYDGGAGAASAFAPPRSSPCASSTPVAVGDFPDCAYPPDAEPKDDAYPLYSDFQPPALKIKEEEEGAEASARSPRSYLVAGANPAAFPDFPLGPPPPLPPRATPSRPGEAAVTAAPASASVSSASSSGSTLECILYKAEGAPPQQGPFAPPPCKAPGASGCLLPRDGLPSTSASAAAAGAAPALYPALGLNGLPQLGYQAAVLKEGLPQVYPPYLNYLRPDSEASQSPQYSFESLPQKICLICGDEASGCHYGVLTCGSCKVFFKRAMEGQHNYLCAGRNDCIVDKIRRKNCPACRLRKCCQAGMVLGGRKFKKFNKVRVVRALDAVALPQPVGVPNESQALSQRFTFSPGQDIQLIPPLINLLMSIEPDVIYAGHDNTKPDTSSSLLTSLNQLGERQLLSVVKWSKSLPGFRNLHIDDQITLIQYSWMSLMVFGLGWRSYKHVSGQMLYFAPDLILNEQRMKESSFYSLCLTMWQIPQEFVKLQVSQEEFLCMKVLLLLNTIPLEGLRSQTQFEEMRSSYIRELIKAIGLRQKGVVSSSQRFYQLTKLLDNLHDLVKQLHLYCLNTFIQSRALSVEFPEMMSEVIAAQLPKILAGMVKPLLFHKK", "assay": "TOX21_PR_BLA_Followup_Antagonist_ratio: Tox21 HEK293 Progesterone Receptor (PR) Antagonism Beta-lactamase Follow-Up Assay, Ratio (AID 2283934)", "how_it_was_run": "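Readout is the blue/green (ch2/ch1) substrate cleavage ratio after 2 hours at room temperature, following 16 hr co-treatment of PR-bla HEK293T cells with compound and 1nM promegestone. Multiplexed CellTiter-Glo viability flags cytotoxicity; DMSO baseline.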"}, "[2]": {"assay": "TOX21_PR_BLA_Followup_Agonist_viability: Viability Assessment in the Tox21 HEK293 Progesterone Receptor (PR) Agonism Beta-lactamase Follow-Up Assay (AID 2283935);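 note: signal loss means lower viability so actives are cytotoxic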", "how_it_was_run": "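Run multiplexed with the beta-lactamase FRET read, this endpoint measures ATP by CellTiter-Glo luminescence (30 min, room temperature). PR-UAS-bla HEK293T cells received compound 6 hr after plating and were then incubated 16 hr at 37C in 2% stripped serum.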"}, "[3]": {"assay": "TOX21_PR_BLA_Followup_Antagonist_viability: Viability Assessment in the Tox21 HEK293 Progesterone Receptor (PR) Antagonism Beta-lactamase Follow-Up Assay (AID 2283936);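 note: hits lower the luminescence signal meaning cytotoxicity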", "how_it_was_run": "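PR-UAS-bla HEK293T cells in medium with 2% charcoal-stripped FBS were treated with compounds plus R5020 for 16 hr at 37C. After the beta-lactamase read, CellTiter-Glo was added to the same wells and luminescence read after 30 min at room temperature.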"}, "PGR (gene 5241) [4]": {"molecular_target": "PGR (gene 5241) (UniProt P06401)", "assay": "TOX21_PR_LUC_Followup_Agonist: Tox21 HEK293 Progesterone Receptor (PR) Agonism Luciferase Follow-Up Assay (AID 2283937; active = hit-call score of the fitted dose curve at least 0.9, where 1 is the maximum; inactive = score below 0.9)", "how_it_was_run": "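Agonism scored as luciferase induction over DMSO, read by ONE-Glo after 30 min at RT. Compounds were incubated 16 h at 37C on HEK293-PR-A-luc cells (3,000/well, pre-plated 5 h) previously grown 5 days in charcoal-stripped serum.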"}, "PGR (gene 5241) [5]": {"molecular_target": "PGR (gene 5241) (UniProt P06401)", "assay": "TOX21_PR_LUC_Followup_Antagonist: Tox21 HEK293 Progesterone Receptor (PR) Antagonism Luciferase Follow-Up Assay (AID 2283938);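 note: curve fitted upward as signal gain over DMSO baseline despite antagonist label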", "how_it_was_run": "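Luminescence from ONE-Glo was measured 30 min after reagent addition, following 16 h exposure of HEK293-PR-A-luc cells (3,000/well, plated 5 h earlier) to DMSO-dissolved compounds at 37C; DMSO served as baseline.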"}, "[6]": {"molecular_target": "Thyroid hormone receptor alpha (Rattus norvegicus) + Thyroid hormone receptor beta (Rattus norvegicus) (UniProt P18113+P63059)", "sequence (P63059 whole entry, looked up)": "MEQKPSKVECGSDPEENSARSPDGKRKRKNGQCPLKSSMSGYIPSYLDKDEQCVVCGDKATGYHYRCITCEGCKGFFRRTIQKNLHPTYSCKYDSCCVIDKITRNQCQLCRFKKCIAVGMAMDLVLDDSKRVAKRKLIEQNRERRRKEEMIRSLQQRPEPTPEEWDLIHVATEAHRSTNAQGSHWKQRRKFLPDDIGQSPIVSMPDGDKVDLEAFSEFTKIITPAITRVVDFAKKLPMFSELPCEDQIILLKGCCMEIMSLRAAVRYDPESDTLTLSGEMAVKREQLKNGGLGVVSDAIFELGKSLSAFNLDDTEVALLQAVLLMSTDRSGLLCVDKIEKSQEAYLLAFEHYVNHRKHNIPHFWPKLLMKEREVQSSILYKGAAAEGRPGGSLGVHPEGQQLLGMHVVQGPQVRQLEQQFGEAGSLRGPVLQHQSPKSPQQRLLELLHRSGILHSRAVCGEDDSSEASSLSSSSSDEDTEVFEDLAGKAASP", "sequence (P18113 whole entry, looked up)": "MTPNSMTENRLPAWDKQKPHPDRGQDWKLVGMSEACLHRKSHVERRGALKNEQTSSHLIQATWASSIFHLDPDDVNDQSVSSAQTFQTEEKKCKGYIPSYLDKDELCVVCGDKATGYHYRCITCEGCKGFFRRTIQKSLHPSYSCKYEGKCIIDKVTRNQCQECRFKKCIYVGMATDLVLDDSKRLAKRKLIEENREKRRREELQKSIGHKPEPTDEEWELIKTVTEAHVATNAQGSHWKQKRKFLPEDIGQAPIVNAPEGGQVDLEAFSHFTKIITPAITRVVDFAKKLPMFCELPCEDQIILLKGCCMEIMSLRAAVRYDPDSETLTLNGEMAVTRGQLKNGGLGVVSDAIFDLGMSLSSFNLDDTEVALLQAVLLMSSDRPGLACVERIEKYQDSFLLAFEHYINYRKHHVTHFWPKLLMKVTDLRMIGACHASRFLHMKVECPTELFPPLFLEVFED", "assay": "TOX21_TR_LUC_GH3_Agonist_Followup: Tox21 GH3 Thyroid Hormone Receptor Agonism Luciferase Follow-Up Assay (AID 2283939)", "how_it_was_run": "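Agonist-mode confirmatory run: 15 concentrations (5 nM to 92 uM final) on GH3 rat pituitary cells, 24 h at 37C/5% CO2, T3 as positive control. Luminescence read with ONE-Glo after 30 min.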"}, "[7]": {"assay": "TOX21_PR_LUC_Followup_Antagonist_viability: Viability Assessment in the Tox21 HEK293 Progesterone Receptor (PR) Antagonism Luciferase Follow-Up Assay (AID 2283940)", "how_it_was_run": "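Viability counter-readout: cellular ATP measured by luciferase luminescence after 16 h compound exposure at 37C of HEK293-PR-A-luc cells, which had been cultured in charcoal-stripped serum and seeded 5 h beforehand.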"}, "[8]": {"assay": "TOX21_PR_LUC_Followup_Agonist_viability: Viability Assessment in the Tox21 HEK293 Progesterone Receptor (PR) Agonism Luciferase Follow-Up Assay (AID 2283941);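 note: loss of signal means cytotoxicity so actives lower viability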", "how_it_was_run": "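Cytotoxicity counter-readout in the PR-A luciferase reporter line HEK293, with 16 h compound exposure at 37C after cells were cultured in charcoal-stripped serum. Cellular ATP quantified by CellTiter-Glo luminescence.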"}, "THRA (gene 7067)": {"molecular_target": "THRA (gene 7067) (UniProt P10827)", "sequence (P10827 whole entry, looked up, the tested form may be a part)": "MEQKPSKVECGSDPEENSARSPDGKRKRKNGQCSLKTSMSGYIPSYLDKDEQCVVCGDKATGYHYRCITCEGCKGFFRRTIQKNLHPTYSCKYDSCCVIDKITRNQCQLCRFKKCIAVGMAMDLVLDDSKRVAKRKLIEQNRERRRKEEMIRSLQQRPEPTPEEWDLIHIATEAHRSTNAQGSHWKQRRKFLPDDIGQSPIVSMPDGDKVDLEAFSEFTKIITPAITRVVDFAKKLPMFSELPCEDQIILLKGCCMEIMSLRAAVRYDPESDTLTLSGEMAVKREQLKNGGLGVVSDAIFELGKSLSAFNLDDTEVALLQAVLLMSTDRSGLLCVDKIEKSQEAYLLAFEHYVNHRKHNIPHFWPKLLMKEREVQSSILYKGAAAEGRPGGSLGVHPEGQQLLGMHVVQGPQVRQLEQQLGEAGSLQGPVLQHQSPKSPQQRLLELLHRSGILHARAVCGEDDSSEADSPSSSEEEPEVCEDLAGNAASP", "assay": "TOX21_TRA_COA_Agonist_Followup_ratio: Tox21 Thyroid Hormone Receptor alpha Agonism through Coactivator Recruitment Follow-Up Assay, Ratio (AID 2283948; active = hit-call score of the fitted dose curve at least 0.9, where 1 is the maximum; inactive = score below 0.9)", "how_it_was_run": "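Cell-free TR-FRET coactivator recruitment: GST-tagged TRα LBD (2.5 nM) with 0.10% BSA was incubated with compound, then fluorescein-SRC-2 peptide (200 nM) and Tb-anti-GST antibody (2 nM) added. 520:495 nm ratio normalized to DMSO (0%) and T3 (100%).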"}, "THRB (gene 7068)": {"molecular_target": "THRB (gene 7068) (UniProt P10828)", "sequence (P10828 whole entry, looked up, the tested form may be a part)": "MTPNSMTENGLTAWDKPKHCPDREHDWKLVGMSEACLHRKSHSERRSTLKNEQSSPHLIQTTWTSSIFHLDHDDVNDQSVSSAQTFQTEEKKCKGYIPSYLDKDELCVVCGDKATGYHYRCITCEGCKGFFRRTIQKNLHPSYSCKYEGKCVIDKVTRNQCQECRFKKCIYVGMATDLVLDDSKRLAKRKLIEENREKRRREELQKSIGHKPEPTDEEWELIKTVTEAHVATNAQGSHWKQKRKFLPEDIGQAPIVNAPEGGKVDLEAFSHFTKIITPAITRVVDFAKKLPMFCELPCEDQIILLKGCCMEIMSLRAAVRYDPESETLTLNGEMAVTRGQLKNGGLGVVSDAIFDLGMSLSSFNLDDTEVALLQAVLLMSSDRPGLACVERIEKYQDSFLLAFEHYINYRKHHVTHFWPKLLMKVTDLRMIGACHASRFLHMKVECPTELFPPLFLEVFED", "assay": "TOX21_TRB_COA_Agonist_Followup_ratio: Tox21 Thyroid Hormone Receptor beta Agonism through Coactivator Recruitment Follow-Up Assay, Ratio (AID 2283963; active = hit-call score of the fitted dose curve at least 0.9, where 1 is the maximum; inactive = score below 0.9)", "how_it_was_run": "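GST-TRb LBD 5.0 nM + 0.10% BSA + cpd; add fluorescein-SRC-2 200 nM / Tb anti-GST Ab 2 nM; TR-FRET ex 340, em 520:495; norm DMSO 0%, T3 100%.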"}}, "note": "Inconclusive results are not listed. Active and inactive are the calls of the source. Rule for the calls, unless noted: active = hit-call score of the fitted dose curve at least 0.9, where 1 is the maximum; inconclusive = response in the unintended direction; inactive = score below 0.9.", "data": [{"smiles": "O=C(c1ccccc1)c1ccc(O)cc1O", "values": [{"measurement": "AC50", "setting": "PGR (gene 5241) [1]", "result": "63.5 µM (active)"}, {"measurement": "outcome", "setting": "[2]", "result": "inactive"}, {"measurement": "outcome", "setting": "[3]", "result": "inactive"}, {"measurement": "outcome", "setting": "PGR (gene 5241) [4]", "result": "inactive"}, {"measurement": "AC50", "setting": "PGR (gene 5241) [5]", "result": "33.5 µM (active)"}, {"measurement": "outcome", "setting": "[6]", "result": "inactive"}, {"measurement": "outcome", "setting": "[7]", "result": "inactive"}, {"measurement": "outcome", "setting": "[8]", "result": "inactive"}, {"measurement": "outcome", "setting": "THRA (gene 7067)", "result": "inactive"}, {"measurement": "outcome", "setting": "THRB (gene 7068)", "result": "inactive"}]}, {"smiles": "C[C@]12CC[C@H]3C(=CCc4cc(O)ccc43)[C@@H]1CCC2=O", "values": [{"measurement": "outcome", "setting": "THRA (gene 7067)", "result": "inactive"}, {"measurement": "outcome", "setting": "THRB (gene 7068)", "result": "inactive"}]}]}
